# Experimental data reported in PubChem BioAssay (EPA / NIEHS).
# Active and inactive are the calls of the source. The calls were made as follows: active = hit-call score of the fitted dose curve at least 0.9, where 1 is the maximum; inactive = score below 0.9.
# Read-out: Interleukin 2 (IL2), IL2 (gene 3558)
# Assay: BSK_BT_xIL2: BioMAP Diversity Plus: BT Assay for Interleukin 2 (IL2) Biomarker Activity (AID 2284245)
# Settings: primary human B cells with PBMC
# Outline: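 B cell + PBMC co-culture (human primary), compound added, 24 h incubation; secreted IL-2 measured multiplexed on Luminex xMAP; gain-of-signal fit vs DMSO.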
Compound,outcome,AC50
CC(C)(C)c1cccc(O)c1,inactive,–
CCOC(=O)CCCCCCCCC(=O)OCC,inactive,–
c1ccc(Sc2ccccc2)cc1,inactive,–
C=CC(=O)OCC(CO)(COC(=O)C=C)COC(=O)C=C,–,1.27 µM (active)
OCCN1CCOCC1,inactive,–
CC(=O)CCC=C(C)CCC=C(C)C,inactive,–
CCCCCCCCCCCCS,inactive,–
CCCCCCCCCC(=O)OCC,inactive,–
CCC(=O)OCC=Cc1ccccc1,inactive,–
CCOC(=O)C=Cc1ccccc1,inactive,–
CC(=O)OCC=C(C)CCC=C(C)CCC=C(C)C,–,36.4 µM (active)
NC(=O)c1c(Cl)cccc1Cl,inactive,–
Nc1ccc(N)c([N+](=O)[O-])c1,inactive,–
CC1=CC(C)C(C=O)C(C)C1 (configuration not stated) (tested in a mixture with another compound),inactive,–

# Read-out: Basic fibroblast growth factor (bFGF), FGF2 (gene 2247)
# Assay: BSK_MyoF_bFGF: BioMAP Diversity Plus: MyoF Assay for Basic fibroblast growth factor (bFGF) Biomarker Activity (AID 2284246)
# Settings: primary human lung fibroblasts
# Outline: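 ELISA-measured bFGF level serves as the read-out, taken 24 h after chemical dosing of human lung fibroblasts. Values represent signal gain over the DMSO negative control.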
Compound,outcome,AC50
CC(C)(C)c1cccc(O)c1,inactive,–
CCOC(=O)CCCCCCCCC(=O)OCC,inactive,–
c1ccc(Sc2ccccc2)cc1,–,31.9 µM (active)
C=CC(=O)OCC(CO)(COC(=O)C=C)COC(=O)C=C,–,1.62 µM (active)
OCCN1CCOCC1,inactive,–
CC(=O)CCC=C(C)CCC=C(C)C,inactive,–
CCCCCCCCCCCCS,–,29 µM (active)
CCCCCCCCCC(=O)OCC,inactive,–
CCC(=O)OCC=Cc1ccccc1,inactive,–
CCOC(=O)C=Cc1ccccc1,inactive,–
CC(=O)OCC=C(C)CCC=C(C)CCC=C(C)C,inactive,–
NC(=O)c1c(Cl)cccc1Cl,inactive,–
Nc1ccc(N)c([N+](=O)[O-])c1,inactive,–
CC1=CC(C)C(C=O)C(C)C1 (configuration not stated) (tested in a mixture with another compound),inactive,–

# Read-out: Collagen IV, COL4A1 (gene 1282)
# Assay: BSK_MyoF_CollagenIV: BioMAP Diversity Plus: MyoF Assay for Collagen IV Biomarker Activity (AID 2284247)
# Settings: primary human lung fibroblasts
# Outline: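 Steps: dose human lung fibroblasts; culture 24 h; quantify Collagen IV by ELISA; fit increase versus DMSO control. Parallel SRB total-protein staining (0.1% SRB after 10% TCA fixation, 560 nm) tracks overt cytotoxicity.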
Compound,outcome,AC50
CC(C)(C)c1cccc(O)c1,inactive,–
CCOC(=O)CCCCCCCCC(=O)OCC,inactive,–
c1ccc(Sc2ccccc2)cc1,–,32.6 µM (active)
C=CC(=O)OCC(CO)(COC(=O)C=C)COC(=O)C=C,inactive,–
OCCN1CCOCC1,inactive,–
CC(=O)CCC=C(C)CCC=C(C)C,inactive,–
CCCCCCCCCCCCS,inactive,–
CCCCCCCCCC(=O)OCC,inactive,–
CCC(=O)OCC=Cc1ccccc1,inactive,–
CCOC(=O)C=Cc1ccccc1,inactive,–
CC(=O)OCC=C(C)CCC=C(C)CCC=C(C)C,inactive,–
NC(=O)c1c(Cl)cccc1Cl,inactive,–
Nc1ccc(N)c([N+](=O)[O-])c1,inactive,–
CC1=CC(C)C(C=O)C(C)C1 (configuration not stated) (tested in a mixture with another compound),inactive,–
